Most compounds without a hit are left out; they make up all but 10% or so of the library.
HP1b binding inh = HP1-beta chromodomain-methylated histone interaction inhibition | AlphaScreen HP1-beta / biotin-H3K9me3 peptide binding | Potency, µM (highest dose often 114 µM), most hits filed as inhibitors | P83916 | 390,000 tested, 0.56% active | AID 540317; note: nearly all actives have a fitted effect of over 70% in size
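HP1-beta protein (50 nM final) preincubated 30 min at room temperature with biotinylated H3(1-18)K9me3 peptide (50 nM) in PBS pH 7.4, 0.01% Tween-20, then compound added for 30 min. AlphaScreen streptavidin donor/nickel chelate acceptor beads (10 ug/mL final), 30 min dark, luminescence read.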
Six1-Eya2 inh = inhibitors of human Six1/Eya2 interaction; AlphaScreen GST-Six1/His-Eya2 binding, biochemical; stronger effect = lower value; activity change, % (no concentration beside the values); 360,000 tested, 0.56% active; in the data active = activity change below about -65%; inconclusive = mostly about -30% to -63%
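GST-Six1 + His-Eya2 (5X stock: 250/500 nM); Tris pH 8.0, 300 mM NaCl, 0.05% BSA, 0.02% Tween 20; GSH donor/Ni acceptor beads; 1 h 37 °C dark; AlphaScreen readout.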
JMJD2A Tudor inh = JMJD2A Tudor domain (human) inhibition. O75164. AlphaScreen JMJD2A-Tudor / H3K4me3 peptide binding. Potency, µM (highest dose often 114 µM), usual class: inhibitors. 390,000 tested, 4.4% active; note: nearly all actives have a fitted effect of over 50% in size
BAZ2B inh = blocks human BAZ2B | Q9UIF8 | Potency, µM (doses to about 114 µM), usual class: inhibitors | AID 504333 | 360,000 tested, 4.4% active | AlphaScreen BAZ2B-H3K14Ac peptide displacement; note: nearly all actives have a fitted effect of over 60% in size
Target sequence (Q9UIF8 whole entry, looked up): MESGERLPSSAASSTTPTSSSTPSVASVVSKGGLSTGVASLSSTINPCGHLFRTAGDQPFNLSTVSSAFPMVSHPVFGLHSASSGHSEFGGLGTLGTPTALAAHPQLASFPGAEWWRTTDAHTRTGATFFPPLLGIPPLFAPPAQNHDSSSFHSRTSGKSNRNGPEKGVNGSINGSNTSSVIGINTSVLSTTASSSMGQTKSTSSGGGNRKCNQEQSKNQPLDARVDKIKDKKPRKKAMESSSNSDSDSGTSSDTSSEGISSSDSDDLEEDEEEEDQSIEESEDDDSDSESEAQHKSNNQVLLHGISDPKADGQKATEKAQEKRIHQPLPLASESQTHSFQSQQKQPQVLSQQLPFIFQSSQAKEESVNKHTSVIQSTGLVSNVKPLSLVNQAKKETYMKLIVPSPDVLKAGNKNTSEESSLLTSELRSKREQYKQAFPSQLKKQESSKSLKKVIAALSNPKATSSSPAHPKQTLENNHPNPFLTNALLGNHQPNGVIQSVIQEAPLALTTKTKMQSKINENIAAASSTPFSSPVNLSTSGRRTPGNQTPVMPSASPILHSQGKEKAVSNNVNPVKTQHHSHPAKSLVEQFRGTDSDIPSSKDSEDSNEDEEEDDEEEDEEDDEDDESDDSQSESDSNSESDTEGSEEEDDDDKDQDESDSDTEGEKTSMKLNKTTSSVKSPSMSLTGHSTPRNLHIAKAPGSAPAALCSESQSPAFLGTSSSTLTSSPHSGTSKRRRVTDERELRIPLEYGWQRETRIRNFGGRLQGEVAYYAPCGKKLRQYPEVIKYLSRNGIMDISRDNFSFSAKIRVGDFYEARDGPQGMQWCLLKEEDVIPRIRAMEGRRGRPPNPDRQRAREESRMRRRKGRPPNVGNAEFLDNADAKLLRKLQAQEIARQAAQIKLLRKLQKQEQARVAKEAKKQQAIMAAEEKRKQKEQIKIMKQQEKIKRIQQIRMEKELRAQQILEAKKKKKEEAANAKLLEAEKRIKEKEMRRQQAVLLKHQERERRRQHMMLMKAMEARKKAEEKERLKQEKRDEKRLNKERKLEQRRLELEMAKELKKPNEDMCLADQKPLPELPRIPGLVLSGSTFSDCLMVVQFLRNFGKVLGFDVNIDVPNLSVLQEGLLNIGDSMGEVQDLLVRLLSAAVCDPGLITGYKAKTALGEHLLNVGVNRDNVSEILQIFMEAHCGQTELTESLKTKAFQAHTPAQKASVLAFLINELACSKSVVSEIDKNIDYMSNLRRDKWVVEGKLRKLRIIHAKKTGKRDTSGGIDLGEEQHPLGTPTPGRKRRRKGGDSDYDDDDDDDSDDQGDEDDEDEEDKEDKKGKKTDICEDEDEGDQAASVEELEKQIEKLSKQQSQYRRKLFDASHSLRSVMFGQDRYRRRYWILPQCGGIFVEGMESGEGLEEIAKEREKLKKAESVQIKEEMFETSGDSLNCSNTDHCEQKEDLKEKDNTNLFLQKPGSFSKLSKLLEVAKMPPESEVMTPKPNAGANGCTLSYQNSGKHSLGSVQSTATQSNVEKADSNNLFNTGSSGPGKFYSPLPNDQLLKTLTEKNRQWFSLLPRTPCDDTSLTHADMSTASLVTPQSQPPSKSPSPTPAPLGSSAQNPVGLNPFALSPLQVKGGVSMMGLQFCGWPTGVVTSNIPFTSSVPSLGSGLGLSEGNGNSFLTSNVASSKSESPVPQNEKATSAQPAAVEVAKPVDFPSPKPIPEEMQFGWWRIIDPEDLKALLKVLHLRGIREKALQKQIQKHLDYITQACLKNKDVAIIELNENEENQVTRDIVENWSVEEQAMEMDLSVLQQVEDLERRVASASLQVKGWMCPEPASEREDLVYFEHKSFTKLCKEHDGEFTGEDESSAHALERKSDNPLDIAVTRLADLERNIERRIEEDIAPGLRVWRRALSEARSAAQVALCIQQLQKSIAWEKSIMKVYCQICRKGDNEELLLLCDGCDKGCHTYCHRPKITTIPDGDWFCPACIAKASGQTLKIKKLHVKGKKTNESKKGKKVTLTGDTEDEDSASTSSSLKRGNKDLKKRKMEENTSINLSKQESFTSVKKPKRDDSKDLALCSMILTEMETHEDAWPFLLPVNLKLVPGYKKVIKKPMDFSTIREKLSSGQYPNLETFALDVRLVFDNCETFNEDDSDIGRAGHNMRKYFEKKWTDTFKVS
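Complex of BAZ2B and biotin-H3K14Ac (50 nM apiece) forms over 30 min at RT, then faces library compounds up to 110 uM for another 30 min; AlphaScreen beads added, 20 min dark incubation, luminescence read.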
G9a block = blocks human histone lysine methyltransferase G9a. Q96KQ7. G9a H3K9 monomethylation, AlphaScreen, 2 h. Potency, µM (highest dose often 102 µM), hits mostly inhibitors. 350,000 tested, 8.8% active. AID 504332; note: nearly all actives have a fitted effect of over 75% in size
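Compounds were preincubated with 20 nM G9a for 15 min, after which biotinylated H3K9 peptide (500 nM) and SAM (20 uM) started a 2 h room-temperature reaction. Monomethylated product was quantified by antibody-based AlphaScreen chemiluminescence.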
CtBP-E1A blk = blocks the CtBP interaction with E1A | activity change, % (concentration not given with the values) | AID 651724 | AlphaScreen GST-E1A/His-CtBP binding, 1536-well; stronger effect = lower value | 340,000 tested, 0.49% active; in the data active = activity change below about -65%; inconclusive = mostly about -30% to -63%
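In 5 uL wells, 23 nL compound meets equimolar GST-E1A and His-CtBP (5X stock 125 nM each) for 2 h, 37 °C. Beads (5X, 50 ug/mL) then 1 h, 37 °C, dark.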
A number is an active result; [ ] = dose if it differs, or a comment. Unless noted, calls come from the whole dose curve; as a rule, active = well fitted inhibition curve with a large enough effect; inconclusive = small, poorly fitted or top-dose-only effect; inactive = no such curve, though single readings can be large or run the other way.

Screening CCC(=O)Nc1nnc(-c2ccc(Cl)s2)o1 returned HP1b binding inh inactive, Six1-Eya2 inh inactive, JMJD2A Tudor inh inactive and G9a block inactive.
For Clc1ccccc1OCCCCN1CCCCC1 the results were HP1b binding inh inconclusive, Six1-Eya2 inh inactive, JMJD2A Tudor inh 28.2µM, BAZ2B inh inconclusive and CtBP-E1A blk inactive.
`Cn1c(=O)n(C)c2cc(N3CCOCC3)c(NC(=O)c3ccc(Cl)cc3)cc21` gave HP1b binding inh inactive, JMJD2A Tudor inh inactive, BAZ2B inh inactive and G9a block inactive.
Screening CC(=O)c1ccc(-c2cnc3c(NC=O)cc(-c4cnn(C)c4)cn23)cc1 returned Six1-Eya2 inh inactive and CtBP-E1A blk inactive.
For O=C(C1CCCN(S(=O)(=O)c2ccc(F)cc2)C1)N1CCOCC1 (stereo not given) the results were HP1b binding inh inactive, Six1-Eya2 inh inactive, JMJD2A Tudor inh inactive and CtBP-E1A blk inactive.
`Cc1ccc(SCC(=O)Nc2cccc(S(=O)(=O)N3CCOCC3)c2)cc1C` gave HP1b binding inh inactive, Six1-Eya2 inh inactive, JMJD2A Tudor inh inactive, BAZ2B inh inactive, G9a block inactive[12.7 µM] and CtBP-E1A blk inconclusive.
`COc1cc(OC)c(C2Nc3cccc4cccc(c34)N2)c(OC)c1` gave HP1b binding inh inconclusive, Six1-Eya2 inh inactive, JMJD2A Tudor inh 50µM, BAZ2B inh 35µM, G9a block 28µM and CtBP-E1A blk inactive.
For Cc1ccccc1N1CCN(C2CCCN(C(=O)CCN3CCCCC3=O)C2)CC1 (stereo not given) the results were HP1b binding inh inactive, Six1-Eya2 inh inactive, JMJD2A Tudor inh inactive, BAZ2B inh inactive, G9a block inactive and CtBP-E1A blk inactive.
For Cc1ccc(N=Nc2ccc(O)cc2)c(Br)c1 the results were HP1b binding inh inconclusive, Six1-Eya2 inh inconclusive, JMJD2A Tudor inh 35µM, BAZ2B inh 45µM and CtBP-E1A blk inactive.
For CCc1ccc(NC(=O)CSc2nncn2-c2cccnc2)cc1 the results were HP1b binding inh inactive, Six1-Eya2 inh inactive, JMJD2A Tudor inh inactive, BAZ2B inh inactive, G9a block inactive and CtBP-E1A blk inactive.
Cc1ccc2nc(CSc3nnc(NC(=O)c4ccc(C(C)(C)C)cc4)s3)cc(=O)n2c1 was read as HP1b binding inh inactive, JMJD2A Tudor inh inactive, BAZ2B inh inactive and G9a block inactive.
CCn1nc(C)c2c(-c3ccccc3)cc(=O)n(C(C)C(=O)NCCc3ccc(Cl)cc3)c21 (stereo not given) was read as HP1b binding inh inactive, JMJD2A Tudor inh inactive, BAZ2B inh inactive and G9a block inactive.
Screening CN(c1ccc([N+](=O)[O-])cc1C(N)=O)C1CCCCC1 returned HP1b binding inh inactive, Six1-Eya2 inh inactive, JMJD2A Tudor inh inactive, BAZ2B inh 79µM, G9a block inactive and CtBP-E1A blk inactive.
For Nc1nc(CN2CCCCCC2)nc(Nc2ccccc2)n1 the results were HP1b binding inh inactive, Six1-Eya2 inh inactive, JMJD2A Tudor inh 20µM, BAZ2B inh 10µM, G9a block inconclusive and CtBP-E1A blk inactive.
Screening O=S(=O)(Cc1ccccc1)N1CCN(c2ncccn2)CC1 returned HP1b binding inh inactive, Six1-Eya2 inh inactive, JMJD2A Tudor inh inactive, BAZ2B inh inactive, G9a block inactive and CtBP-E1A blk inactive.
Screening Cc1c(F)c(N2CCNC(C)C2)cc2c1c(=O)c(C(=O)O)cn2C1CC1 (stereo not given) returned G9a block inactive[12.7 µM].
O=C(Nc1ccc(F)cc1)C(c1ccccc1)N1CCN(c2ccncc2)CC1 (stereo not given) was read as Six1-Eya2 inh inactive and CtBP-E1A blk inactive.
`Cc1ccc2nc3sc(C(=O)N4CCCc5ccccc54)c(N)c3cc2c1` gave HP1b binding inh inactive, Six1-Eya2 inh inactive, JMJD2A Tudor inh inactive, BAZ2B inh inactive, G9a block 3.2µM and CtBP-E1A blk inactive.
COc1cc([N+](=O)[O-])cc(/C=N/NC(=O)CC#N)c1O was read as BAZ2B inh 8.91µM and G9a block 50.1µM.
`Cc1oc2ccc(Br)cc2c(=O)c1-c1nn[nH]n1` gave HP1b binding inh inactive, Six1-Eya2 inh inactive, JMJD2A Tudor inh inconclusive, BAZ2B inh 56µM, G9a block inconclusive and CtBP-E1A blk inactive.
Screening CC(=O)c1cccc(NC(=O)c2ccc(C(=O)Nc3cccc(C(C)=O)c3)nc2)c1 returned HP1b binding inh inactive, Six1-Eya2 inh inactive, JMJD2A Tudor inh 20µM, BAZ2B inh inconclusive, G9a block inconclusive and CtBP-E1A blk inactive.
COc1ccc(-c2sc3ccccc3c2-c2cc(OC)ccc2C=O)cc1 was read as Six1-Eya2 inh inactive and CtBP-E1A blk inactive.
For O=C(O)c1ccccc1-c1ccccc1C(=O)Nc1ccccc1 the results were HP1b binding inh inactive, Six1-Eya2 inh inactive, JMJD2A Tudor inh inactive, BAZ2B inh inactive, G9a block inactive[12.7 µM] and CtBP-E1A blk inactive.
`N#CC1=C2N=C(N)c3c(sc4c3CCCCC4)N2C2=C(C(=O)CCC2)C1c1ccccc1` (stereo not given) gave HP1b binding inh inactive, Six1-Eya2 inh inactive, JMJD2A Tudor inh inconclusive, BAZ2B inh 44.7µM, G9a block inactive and CtBP-E1A blk inconclusive.
For C=CCOc1cccc(C(=O)Nc2ncn[nH]2)c1 the results were HP1b binding inh inactive, Six1-Eya2 inh inactive, JMJD2A Tudor inh inactive, BAZ2B inh 56µM and G9a block inconclusive.
O=c1c(-c2ccco2)[n+]([O-])c2ccccc2n1OCc1ccccc1 was read as HP1b binding inh inconclusive, Six1-Eya2 inh inactive, JMJD2A Tudor inh 50µM, BAZ2B inh inactive and G9a block 6.3µM.
N#Cc1c(N2CCN(C(=O)c3ccccc3Cl)CC2)nc(-c2ccccc2)c2c1CCCC2 was read as HP1b binding inh inactive, Six1-Eya2 inh inactive, JMJD2A Tudor inh inactive, BAZ2B inh inactive and CtBP-E1A blk inactive.
Oc1ccccc1-c1n[nH]c(=S)n1Cc1ccco1 was read as HP1b binding inh inactive, Six1-Eya2 inh inactive, JMJD2A Tudor inh 5.62µM, BAZ2B inh inactive, G9a block inconclusive and CtBP-E1A blk inactive.
For N#CC1=C2Nc3ccccc3N2C(=O)NC1(c1ccccc1)C(F)(F)F (stereo not given) the results were HP1b binding inh inconclusive, Six1-Eya2 inh inactive, JMJD2A Tudor inh 56µM, BAZ2B inh inactive, G9a block inactive[12.7 µM] and CtBP-E1A blk inactive.
